According to PubChem BioAssay:
Several values for one entry are separate records, joined by “and”; a condition that tells them apart may be missing. Equal entries are not always repeated. Records with an inconclusive call do not appear. Activity calls are given as the source filed them.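 The calls were made as follows, unless noted: active = normalized viability below 100% at a tested concentration; inactive = the rest.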

Key:
[1] = stimulators of nuclear beta-catenin in C2C12, primary screen, imaging, WNT3A-conditioned medium, mouse C2C12, NPC library (AID 1117326; in the data active = nuclear beta-catenin stimulation mostly above about 4.2%, no sharp cut-off; inactive = mostly below about 10%); details: stronger effect = higher value
[2] = stimulators of insulin release from INS-1E, primary screen, cell-based, 5 mM glucose, NPC library (AID 1117329;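 active = compound raises insulin release from rat beta cells at 5 mM glucose, no numeric limit stated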); details: rat INS-1E insulin secretion, at 10 µM, stronger effect = higher value
[3] = growth inhibition of GSK3B-pretreated HCT116 cells – cell-based, CellTiter-Glo, 0.2 to 20 µM (AID 1117336;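 active = compounds lowering colon cancer cell viability after pretreatment blocking the GSK3B kinase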); details: HCT116 viability after GSK3B inhibitor, at 20 µM, stronger effect = higher value
[4] = inhibition of endothelial tube formation, primary screen, imaging, VEGF stimulated, CD31 staining, tube area, NPC library (AID 1117340;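 active = compound that reduces growth-factor-driven endothelial tube area in a mixed cell culture, no cutoff stated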); details: VEGF-stimulated ADSC/ECFC co-culture, at 10 µM, stronger effect = higher value
[5] = glucagon-like peptide 1 release enhancers, primary assay, NCI-H716 cell line, NPC library (AID 1117341;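 active = compound raises GLP1 secretion from the human gut endocrine cells, with no numeric limit stated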); details: NCI-H716 cells, at 10 µM, stronger effect = higher value
[6] = HCT116 colon cancer cell growth inhibition, primary screen, CellTiter-Glo luminescence, NPC library (AID 1117342;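 active = compounds that lower survival of HCT116 colon cancer cells in the luminescence readout, no numeric limit stated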); details: at 20 µM (top of the series)
[7] = CellTiter-Glo luminescent readout of SW480 viability loss, NPC library primary (AID 1117343;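 active = compounds that lower viability of the colon cancer cells in the luminescence readout, with no numeric limit stated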); details: CellTiter-Glo luminescence; at 20 µM (top of the series) unless noted
[8] = decreased DLD-1 cellular survival, CellTiter-Glo luminescent readout, NPC compound collection, primary HTS (AID 1117346;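 active = compounds that lower survival of DLD-1 colon cancer cells in the luminescence readout, no cutoff given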); details: DLD-1 viability, CellTiter-Glo luminescence; at 20 µM (top of the series)
[9] = differential killing of epithelial or mesenchymal cells, primary screen, imaging, PC-3E GFP, TEM4-18 mCherry, co-culture (AID 1345086;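 active = compounds killing one labelled cell type while sparing the other, by normalised counts and ratio limits, not self-fluorescent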;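 as to all read-outs here: cells exposed to compound for 72 h before imaging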;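 as to red/green cell ratio (normalised): normalised mesenchymal count divided by normalised epithelial count so high means epithelial killing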); details: imaging cell counts, at 1 µM; for red/green cell ratio (normalised): actives lie on both sides, counts scaled to control wells, 1 = unselective
[10] = liver-stage malaria parasite growth inhibition, primary screen, cell-based, HepG2, luciferase luminescence, HepG2 viability (AID 624349; in the data active = parasite load remaining mostly below about 12%, no sharp cut-off; inactive = mostly above about 10%;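 also: 100% = mean of DMSO negative control wells on the same plate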); details: P. berghei liver stage in HepG2, luciferase luminescence, concentration not given here; parasite load remaining: stronger effect = lower value; viability: measured here: HepG2 viability without parasites
[11] = sensitizers of A549 cells to miR-34 induction, primary screen, imaging, A549 dox-inducible miR-34, nuclei and caspase counts (AID 1347080;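 active = compounds whose cell count with miR-34 switched on is under 0.7 times the count with it off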); details: A549 miR-34 inducible, Hoechst nuclei count, 48 h
[12] = tested on: Aerobactin synthetase IucA (Klebsiella pneumoniae); assay: IucA aerobactin synthetase inhibitors, biochemical, Tocris library, absorbance (AID 1345561; call rule not given here;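 also: 100% = enzyme without compound and 0% = no enzyme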); details: purified IucA enzyme assay, absorbance (OD) read-out; stronger effect = lower value;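 tested at 8 µM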
[13] = growth inhibition of DIPG glioma cells, dose response, cell-based, SU-DIPG-XVII, MIPE5.0, CellTiter-Glo, qHTS (AID 1347060; cut-off not given, nearly all actives have AC50 up to about 26 µM;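 also: cells exposed to compound for 48 hours before viability readout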); details: SU-DIPG-XVII viability, CellTiter-Glo ATP luminescence
[14] = growth inhibition of DIPG glioma cells, dose response, cell-based, SU-DIPG-XIII, MIPE4.0, CellTiter-Glo, qHTS (AID 1347061; cut-off not given, nearly all actives have AC50 up to about 37 µM;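 also: cells exposed to compound for 48 hours before readout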); details: SU-DIPG-XIII viability, CellTiter-Glo ATP luminescence
[15] = growth inhibition of DIPG glioma cells, dose response, cell-based, JHH-DIPG-1, MIPE4.0, CellTiter-Glo, qHTS (AID 1347062; cut-off not given, nearly all actives have AC50 up to about 27 µM); details: JHH-DIPG-1 viability, CellTiter-Glo ATP luminescence
[16] = SU-DIPG-XXV glioma cell viability, MIPE5.0 library, qHTS (AID 1347068; cut-off not given, nearly all actives have IC50 up to about 30 µM)
[17] = survival rescue of mitochondrial mutant cells in low glucose, primary screen, MELAS cybrids, Rieske KO mouse fibroblasts, CellTiter-Glo (AID 1508586);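 also: z relative to plate mean and SD of compound and empty wells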
[18] = ovarian cancer cell viability with rucaparib, profiling panel, oncology-focused library, rucaparib conditional (AID 1508598); details: patient-derived ovarian cancer cells, CellTiter-Glo viability, 144 h, stronger effect = lower value
[19] = target: NAD(+) hydrolase SARM1 (Homo sapiens) (UniProt Q6SZW1); assay: SARM1 TIR NADase inhibitors, cell lysate, NAD-Glo luminescence (AID 1508614;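 active = compound whose remaining NAD level is above about 45 nM, limit read from the data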;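 also: higher remaining NAD means stronger inhibition of SARM1 NADase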); details: SAM-TIR HEK293T lysate NADase, at 1 µM, stronger effect = higher value
[20] = viability rescue of complex I mutant cybrids, primary screen, cell-based, galactose medium, ATP luminescence (AID 1645843;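 active = z-score of at least 1.8 in each of two replicates, scored against plate mean and spread of sample wells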;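 also: positive z means more ATP and so rescue of galactose-driven cybrid death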); details: complex I mutant cybrid cells, 72 h, stronger effect = higher value
[21] = measured here: epithelial PC-3E GFP cell survival
[22] = measured here: mesenchymal TEM4-18 mCherry cell survival
[23] = stronger effect = lower value, cell number ratio, induced over uninduced
[24] = measured here: relative caspase fold change +Dox/-Dox
[25] = measured here: total cells with miR-34 induction, stronger effect = lower value
[26] = measured here: total cells without miR-34 induction

Sequence of NAD(+) hydrolase SARM1 (Homo sapiens) (Q6SZW1 whole entry, looked up): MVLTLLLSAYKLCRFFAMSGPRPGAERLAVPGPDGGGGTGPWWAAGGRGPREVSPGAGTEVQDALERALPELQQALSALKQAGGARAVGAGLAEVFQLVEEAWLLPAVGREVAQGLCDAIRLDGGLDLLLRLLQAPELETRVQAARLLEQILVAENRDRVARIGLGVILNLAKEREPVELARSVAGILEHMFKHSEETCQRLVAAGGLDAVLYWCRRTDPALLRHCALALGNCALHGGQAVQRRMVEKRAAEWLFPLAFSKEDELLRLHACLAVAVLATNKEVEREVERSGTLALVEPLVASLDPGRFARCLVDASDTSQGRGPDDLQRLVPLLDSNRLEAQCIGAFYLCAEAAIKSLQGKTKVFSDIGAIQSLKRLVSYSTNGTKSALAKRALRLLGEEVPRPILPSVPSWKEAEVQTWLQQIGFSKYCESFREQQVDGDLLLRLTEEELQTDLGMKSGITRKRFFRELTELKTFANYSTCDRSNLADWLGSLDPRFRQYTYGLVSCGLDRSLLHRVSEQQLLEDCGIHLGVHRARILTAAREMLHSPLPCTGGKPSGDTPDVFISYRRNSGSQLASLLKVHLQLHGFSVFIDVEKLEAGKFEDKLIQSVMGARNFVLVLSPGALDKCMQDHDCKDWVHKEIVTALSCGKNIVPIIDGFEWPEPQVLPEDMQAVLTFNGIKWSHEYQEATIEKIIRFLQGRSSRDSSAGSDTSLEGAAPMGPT

CNCc1ccccc1
1.18: normalised cell number [9, 21]
1.06: normalised cell number [9, 22]
0.6%: nuclear beta-catenin stimulation ([1]; stimulation, at 2 µM)
inactive: nuclear beta-catenin stimulation ([1]; at 10 µM) -1.9% | insulin secretion stimulation [2] -0.1% | viability decrease [3] -25.9% | tube area decrease [4] -5.5% | GLP1 secretion stimulation [5] -3.4% | inhibition of viability [6] -14.3% | viability decrease (inhibition) [7] -24.6% | viability decrease (inhibition) [8] -15.4% | red/green cell ratio (normalised) [9] 0.9

CC(C)=CCC/C(C)=C/CO
inactive: parasite load remaining [10] 123% | nuclear beta-catenin stimulation ([1]; at 10 µM) -0.1% | insulin secretion stimulation [2] 0.7% | viability decrease [3] -10.3% | tube area decrease [4] 12.4% | GLP1 secretion stimulation [5] -1.8% | inhibition of viability [6] 1.77% | viability decrease (inhibition) [7] -1.7% | viability decrease (inhibition) [8] -8.2% | red/green cell ratio (normalised) [9] 0.92
1.13: normalised cell number [9, 21]
3%: nuclear beta-catenin stimulation ([1]; stimulation, at 2 µM)
71.1%: viability [10]
1.03: normalised cell number [9, 22]

CC(=O)NCc1c(I)c(NC(C)=O)c(I)c(C(=O)O)c1I
10700: cell count [11, 25]
1.27: normalised cell number [9, 22]
74.1% and 92.4%: viability [10]
1.02: normalised cell number [9, 21]
inactive: parasite load remaining [10] 120% and 34.8% | nuclear beta-catenin stimulation ([1]; at 10 µM) -1.4% | insulin secretion stimulation [2] -0.4% | viability decrease [3] -16.4% | tube area decrease [4] -6.1% | GLP1 secretion stimulation [5] 0% | inhibition of viability [6] -14.3% | viability decrease (inhibition) [7] 27.5% | viability decrease (inhibition) [8] -14.8% | red/green cell ratio (normalised) [9] 1.24 | fold change [11, 23] 0.851
-1.3%: nuclear beta-catenin stimulation ([1]; stimulation, at 2 µM)
12600: cell count [11, 26]
1.88: fold change [11, 24]

Nc1nc(Cl)nc2c1ncn2[C@@H]1O[C@H](CO)[C@@H](O)[C@@H]1F
3820 and 3160: cell count [11, 26]
84%: viability [10]
active: viability decrease [3] 44.1% | tube area decrease [4] 104% | inhibition of viability [6] 80.9% | viability decrease (inhibition) [7] 59.6% | AC50 [13] 332 nM | viability ([18]; at 0.0195 µM, OCI-P5x cells, without rucaparib) 95% | viability ([18]; at 0.0781 µM, OCI-C5x cells, with rucaparib 10 µM, 100% = cells with rucaparib alone) 98% | viability ([18]; at 0.0781 µM, OCI-C5x cells, without rucaparib) 78.6% | viability ([18]; at 0.0781 µM, OCI-P5x cells, without rucaparib) 84.8% | viability ([18]; at 0.313 µM, OCI-C5x cells, with rucaparib 10 µM, 100% = cells with rucaparib alone) 24% | viability ([18]; at 0.313 µM, OCI-C5x cells, without rucaparib) 24.6% | viability ([18]; at 0.313 µM, OCI-P5x cells, with rucaparib 20 µM, 100% = cells with rucaparib alone) 57.8% | viability ([18]; at 0.313 µM, OCI-P5x cells, without rucaparib) 29.3% | viability ([18]; at 1.25 µM, OCI-C5x cells, with rucaparib 10 µM, 100% = cells with rucaparib alone) 22.5% | viability ([18]; at 1.25 µM, OCI-C5x cells, without rucaparib) 23.9% | viability ([18]; at 1.25 µM, OCI-P5x cells, with rucaparib 20 µM, 100% = cells with rucaparib alone) 42.3% | viability ([18]; at 1.25 µM, OCI-P5x cells, without rucaparib) 20.5% | viability ([18]; at 5 µM, OCI-C5x cells, with rucaparib 10 µM, 100% = cells with rucaparib alone) 19.1% | viability ([18]; at 5 µM, OCI-C5x cells, without rucaparib) 19.7% | viability ([18]; at 5 µM, OCI-P5x cells, with rucaparib 20 µM, 100% = cells with rucaparib alone) 36.1% | viability ([18]; at 5 µM, OCI-P5x cells, without rucaparib) 18.2%
3880 and 3040: cell count [11, 25]
1.45 and 0.847: fold change [11, 24]
inactive: parasite load remaining [10] 11.2% | nuclear beta-catenin stimulation ([1]; at 10 µM) 30.8% | insulin secretion stimulation [2] 0.1% | GLP1 secretion stimulation [5] 0.3% | viability decrease (inhibition) [8] 43.5% | remaining activity [12] 104% | outcome [14] | outcome [15] | outcome [16] | fold change [11, 23] 1.02 and 0.96 | viability ([18]; at 0.000305 µM, OCI-C5x cells, with rucaparib 10 µM, 100% = cells with rucaparib alone) 115% | viability ([18]; at 0.000305 µM, OCI-C5x cells, without rucaparib) 107% | viability ([18]; at 0.000305 µM, OCI-P5x cells, with rucaparib 20 µM, 100% = cells with rucaparib alone) 116% | viability ([18]; at 0.000305 µM, OCI-P5x cells, without rucaparib) 113% | viability ([18]; at 0.00122 µM, OCI-C5x cells, with rucaparib 10 µM, 100% = cells with rucaparib alone) 118% | viability ([18]; at 0.00122 µM, OCI-C5x cells, without rucaparib) 113% | viability ([18]; at 0.00122 µM, OCI-P5x cells, with rucaparib 20 µM, 100% = cells with rucaparib alone) 112% | viability ([18]; at 0.00122 µM, OCI-P5x cells, without rucaparib) 109% | viability ([18]; at 0.00488 µM, OCI-C5x cells, with rucaparib 10 µM, 100% = cells with rucaparib alone) 116% | viability ([18]; at 0.00488 µM, OCI-C5x cells, without rucaparib) 110% | viability ([18]; at 0.00488 µM, OCI-P5x cells, with rucaparib 20 µM, 100% = cells with rucaparib alone) 115% | viability ([18]; at 0.00488 µM, OCI-P5x cells, without rucaparib) 118% | viability ([18]; at 0.0195 µM, OCI-C5x cells, with rucaparib 10 µM, 100% = cells with rucaparib alone) 113% | viability ([18]; at 0.0195 µM, OCI-C5x cells, without rucaparib) 112% | viability ([18]; at 0.0195 µM, OCI-P5x cells, with rucaparib 20 µM, 100% = cells with rucaparib alone) 111% | viability ([18]; at 0.0781 µM, OCI-P5x cells, with rucaparib 20 µM, 100% = cells with rucaparib alone) 111% | remaining NAD [19] 10 nM | z-score [20] -0.56 and -2.21
17.4%: nuclear beta-catenin stimulation ([1]; stimulation, at 2 µM)
2.02: z-score ([17]; Rieske KO mouse fibroblast survival, CellTiter-Glo 72 h)
-2.1: z-score ([17]; MELAS cybrid survival, CellTiter-Glo 48 h, stronger effect = higher value)
